The values below come from PubChem BioAssay AID686948 (National Center for Advancing Translational Sciences (NCATS), 2013).

Active and inactive are the calls of the source. Calls follow the shape of the dose curve; as a rule, active = well fitted inhibition curve with a large enough effect; inactive = flat fitted curve, though single readings scatter.

This test concerns the target Tyrosine-protein kinase Yes (Homo sapiens) (UniProt P07947). The test is described as follows: qHTS for small molecule inhibitors of Yes1 kinase: Confirmatory screen on the cherrypicks. Conditions: Recombinant Yes1, ADP-Glo luminescence, poly(E4Y) substrate. From the text:
The Src family of non-receptor protein tyrosine kinases contains nine members, including Yes1, Src, Fyn, Lyn, and […]. These kinases have important roles in a variety of cellular functions, such as cell proliferation, survival, and differentiation. Src, the most well characterized member of this family, has been previously identified as a proto-oncogene. […] In melanoma, it has been shown that Yes1, and not other family members, such as Src, is functionally involved in the malignant phenotype. Additionally, a recent study examining the downregulation of Yes1 by shRNA found significant effects on cell survival/growth for basal-like and Her2-positive breast cancers. […]
Two microliter of Yes1 enzyme (columns 1-2, 5-48; Millipore, Billerica, MA) are dispensed into Greiner, white solid-bottom 1536-well assay plates; columns 3 and 4 receive buffer without Yes1 as a control for maximum inhibition. […] The production of ADP is then quantified by the ADP-Glo Kit (Promega, Madison, WI). First, 2 uL of the first kit reagent is added, and the reaction is incubated for 45 minutes; then, 4 uL of the second kit reagent are added and the reaction is incubated for 30 minutes at which time the luminescence is read on a Viewlux plate reader (Perkin-Elmer, Waltham, MA). […]
For orientation: Quantitative high-throughput screening tests each substance at several concentrations.

Sequence of Tyrosine-protein kinase Yes (Homo sapiens) (P07947 whole entry, looked up): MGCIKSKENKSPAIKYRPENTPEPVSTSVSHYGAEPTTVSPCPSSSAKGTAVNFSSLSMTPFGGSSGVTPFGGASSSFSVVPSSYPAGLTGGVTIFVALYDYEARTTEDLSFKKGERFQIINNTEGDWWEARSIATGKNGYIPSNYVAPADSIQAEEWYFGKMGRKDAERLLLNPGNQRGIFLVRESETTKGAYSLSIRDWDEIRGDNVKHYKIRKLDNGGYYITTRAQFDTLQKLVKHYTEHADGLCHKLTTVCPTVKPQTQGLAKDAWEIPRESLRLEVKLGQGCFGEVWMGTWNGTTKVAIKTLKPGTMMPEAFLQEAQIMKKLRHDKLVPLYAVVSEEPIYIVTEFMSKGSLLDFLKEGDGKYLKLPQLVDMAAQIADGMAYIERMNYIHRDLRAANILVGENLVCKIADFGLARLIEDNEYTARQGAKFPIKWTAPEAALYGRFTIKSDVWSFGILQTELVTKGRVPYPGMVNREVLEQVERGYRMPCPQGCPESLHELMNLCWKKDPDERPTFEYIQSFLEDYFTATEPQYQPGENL

On to `c1cc(-c2cnn3cc(-c4ccc(OCCN5CCCCC5)cc4)cnc23)ccn1`, for which the Potency was 196 nM (active).
